# Measured values from PubChem BioAssay AID1159580 (chemical genetic matrix, 2015).
# Hit rate of the full screen: of about 5,500 compounds, about 2,000 (36%) were called active. Another 18% or so got no clear call; they are omitted. The list shows a part of the results. Values without a mark were called inactive. Rule as the data show it: active = normalized growth mostly below about 0.91 (no sharp cut-off); inconclusive = no clear call, values can overlap the other calls; inactive = mostly above about 0.92.
# Assay: chemical genetic growth profiling, strain panel (AID 1159580);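 also: tested at 20 µM; growth read once vehicle control cultures reached saturation at 30 °C; 1 = growth at the plate median or of vehicle wells; lower values mean less growth of the strain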
# Settings: growth OD
# [1] = S. cerevisiae deletion strains, locus YDL101C, strain DUN1, active compounds read low
# [2] = S. cerevisiae deletion strains, locus YHR030C, strain SLT2, active compounds read low
# [3] = S. cerevisiae deletion strains, locus YAL013W, strain DEP1, active compounds read low
# [4] = S. cerevisiae deletion strains, locus YBR229C, strain ROT2, active compounds read low
# [5] = S. cerevisiae deletion strains, locus YDL134C, strain PPH21, active compounds read low
# [6] = S. cerevisiae deletion strains, locus YDR150W, strain NUM1, active compounds read low
# [7] = S. cerevisiae deletion strains, locus YEL061C, strain CIN8, active compounds read low
# [8] = S. cerevisiae deletion strains, locus YGR078C, strain PAC10, active compounds read low
# [9] = S. cerevisiae deletion strains, locus YHR087W, strain rtc3, active compounds read low
# [10] = S. cerevisiae deletion strains, locus YJL187C, strain SWE1, active compounds read low
# [11] = S. cerevisiae deletion strains, locus YJR043C, strain POL32, active compounds read low
# [12] = S. cerevisiae deletion strains, locus YJR075W, strain HOC1, active compounds read low
# [13] = S. cerevisiae deletion strains, locus YKL190W, strain CNB1, active compounds read low
# [14] = S. cerevisiae deletion strains, locus YLR039C, strain RIC1, active compounds read low
# [15] = S. cerevisiae deletion strains, locus YLR058C, strain SHM2 (second series), active compounds read low
# [16] = S. cerevisiae deletion strains, locus YLR085C, strain ARP6, active compounds read low
# [17] = S. cerevisiae deletion strains, locus YLR262C, strain YPT6, active compounds read low
# [18] = S. cerevisiae deletion strains, locus YML094W, strain GIM5, active compounds read low
# [19] = S. cerevisiae deletion strains, locus YMR219W, strain ESC1, active compounds read low
# [20] = S. cerevisiae deletion strains, locus YMR263W, strain SAP30, active compounds read low
# [21] = S. cerevisiae deletion strains, locus YNL153C, strain GIM3, active compounds read low
# [22] = S. cerevisiae deletion strains, locus YNL298W, strain CLA4 (second series), active compounds read low
# [23] = S. cerevisiae deletion strains, locus YNL322C, strain KRE1, active compounds read low
# [24] = S. cerevisiae deletion strains, locus YNR030W, strain Alg12, active compounds read low
# [25] = S. cerevisiae deletion strains, locus YPL055C, strain LGE1, active compounds read low
# [26] = S. cerevisiae deletion strains, locus YPL241C, strain CIN2, active compounds read low
# [27] = S. cerevisiae deletion strains, locus YPR135W, strain CTF4, active compounds read low
smiles,measurement,setting,value
CCC(C)Cn1c(Sc2ncc([N+](=O)[O-])s2)n[nH]c1=O (stereo not given),normalized growth,"S. cerevisiae deletion strains, locus YAR019C, strain CDC15, active compounds read low",0.853 (active)
same,normalized growth,"S. cerevisiae deletion strains, locus YBL105C, strain PKC1, active compounds read low",0.893 (active)
same,normalized growth,"S. cerevisiae deletion strains, locus YBR135W, strain CKS1, active compounds read low",0.867 (active)
same,normalized growth,"S. cerevisiae deletion strains, locus YBR136W, strain MEC1, active compounds read low",0.888 (active)
same,normalized growth,"S. cerevisiae deletion strains, locus YBR160W, strain CDC28, active compounds read low",0.894 (active)
same,normalized growth,"S. cerevisiae deletion strains, locus YDL017W, strain CDC7, active compounds read low",0.895 (active)
same,normalized growth,"S. cerevisiae deletion strains, locus YDL028C, strain MPS1, active compounds read low",0.895
same,normalized growth,[1],0.932
same,normalized growth,"S. cerevisiae deletion strains, locus YDL108W, strain KIN28, active compounds read low",0.878 (active)
same,normalized growth,"S. cerevisiae deletion strains, locus YDL132W, strain cdc53, active compounds read low",0.849 (active)
same,normalized growth,"S. cerevisiae deletion strains, locus YDL214C, strain PRR2, active compounds read low",0.794
same,normalized growth,"S. cerevisiae deletion strains, locus YDR052C, strain DBF4, active compounds read low",0.93
same,normalized growth,"S. cerevisiae deletion strains, locus YDR054C, strain cdc34, active compounds read low",0.825 (active)
same,normalized growth,"S. cerevisiae deletion strains, locus YDR226W, strain ADK1, active compounds read low",0.884 (active)
same,normalized growth,"S. cerevisiae deletion strains, locus YDR477W, strain SNF1, active compounds read low",0.711
same,normalized growth,"S. cerevisiae deletion strains, locus YER123W, strain YCK3, active compounds read low",0.649
same,normalized growth,"S. cerevisiae deletion strains, locus YER133W, strain GLC7, active compounds read low",0.69 (active)
same,normalized growth,"S. cerevisiae deletion strains, locus YFL009W, strain cdc4, active compounds read low",0.844 (active)
same,normalized growth,"S. cerevisiae deletion strains, locus YFL029C, strain CAK1, active compounds read low",0.848 (active)
same,normalized growth,"S. cerevisiae deletion strains, locus YFR003C, strain YPI1, active compounds read low",0.901 (active)
same,normalized growth,"S. cerevisiae deletion strains, locus YFR019W, strain FAB1, active compounds read low",0.838
same,normalized growth,"S. cerevisiae deletion strains, locus YFR028C, strain CDC14, active compounds read low",0.888 (active)
same,normalized growth,"S. cerevisiae deletion strains, locus YGR040W, strain KSS1, active compounds read low",0.751
same,normalized growth,"S. cerevisiae deletion strains, locus YGR052W, strain FMP48, active compounds read low",0.776
same,normalized growth,"S. cerevisiae deletion strains, locus YGR092W, strain DBF2, active compounds read low",0.469 (active)
same,normalized growth,[2],0.772 (active)
same,normalized growth,"S. cerevisiae deletion strains, locus YHR079C, strain IRE1, active compounds read low",0.657
same,normalized growth,"S. cerevisiae deletion strains, locus YHR082C, strain KSP1, active compounds read low",0.926
same,normalized growth,"S. cerevisiae deletion strains, locus YHR205W, strain SCH9, active compounds read low",0.806
same,normalized growth,"S. cerevisiae deletion strains, locus YIL147C, strain SLN1, active compounds read low",0.896
same,normalized growth,"S. cerevisiae deletion strains, locus YJL095W, strain BCK1, active compounds read low",0.651
same,normalized growth,"S. cerevisiae deletion strains, locus YJL128C, strain PBS2, active compounds read low",0.938
same,normalized growth,"S. cerevisiae deletion strains, locus YJL157C, strain FAR1, active compounds read low",0.763
same,normalized growth,"S. cerevisiae deletion strains, locus YJR016C, strain ILV3, active compounds read low",0.877 (active)
same,normalized growth,"S. cerevisiae deletion strains, locus YJR066W, strain TOR1 (second series), active compounds read low",0.492 (active)
same,normalized growth,"S. cerevisiae deletion strains, locus YJR066W, strain TOR1, active compounds read low",0.778
same,normalized growth,"S. cerevisiae deletion strains, locus YKL048C, strain ELM1, active compounds read low",0.963
same,normalized growth,"S. cerevisiae deletion strains, locus YKL067W, strain YNK1, active compounds read low",0.792
same,normalized growth,"S. cerevisiae deletion strains, locus YKL101W, strain HSL1, active compounds read low",0.838
same,normalized growth,"S. cerevisiae deletion strains, locus YKL193C, strain SDS22, active compounds read low",0.849 (active)
same,normalized growth,"S. cerevisiae deletion strains, locus YKL203C, strain TOR2, active compounds read low",0.795
same,normalized growth,"S. cerevisiae deletion strains, locus YLR113W, strain HOG1, active compounds read low",0.598 (active)
same,normalized growth,"S. cerevisiae deletion strains, locus YLR133W, strain CKI1, active compounds read low",0.805
same,normalized growth,"S. cerevisiae deletion strains, locus YLR403W, strain SFP1, active compounds read low",0.56 (active)
same,normalized growth,"S. cerevisiae deletion strains, locus YML070W, strain DAK1, active compounds read low",0.759
same,normalized growth,"S. cerevisiae deletion strains, locus YMR001C, strain CDC5, active compounds read low",0.88 (active)
same,normalized growth,"S. cerevisiae deletion strains, locus YMR205C, strain PFK2 (second series), active compounds read low",0.844
same,normalized growth,"S. cerevisiae deletion strains, locus YMR277W, strain FCP1, active compounds read low",0.846 (active)
same,normalized growth,"S. cerevisiae deletion strains, locus YNL006W, strain LST8, active compounds read low",0.894 (active)
same,normalized growth,"S. cerevisiae deletion strains, locus YNL020C, strain ARK1, active compounds read low",0.826
same,normalized growth,"S. cerevisiae deletion strains, locus YNL161W, strain CBK1, active compounds read low",0.875 (active)
same,normalized growth,"S. cerevisiae deletion strains, locus YNL183C, strain NPR1, active compounds read low",0.652
same,normalized growth,"S. cerevisiae deletion strains, locus YNL207W, strain RIO2, active compounds read low",0.867 (active)
same,normalized growth,"S. cerevisiae deletion strains, locus YNL222W, strain SSU72, active compounds read low",0.865 (active)
same,normalized growth,"S. cerevisiae deletion strains, locus YNL307C, strain MCK1 (second series), active compounds read low",0.714
same,normalized growth,"S. cerevisiae deletion strains, locus YOL078W, strain AVO1, active compounds read low",0.856 (active)
same,normalized growth,"S. cerevisiae deletion strains, locus YOL136C, strain PFK27, active compounds read low",0.766
same,normalized growth,"S. cerevisiae deletion strains, locus YOR061W, strain CKA2, active compounds read low",0.85
same,normalized growth,"S. cerevisiae deletion strains, locus YOR119C, strain RIO1, active compounds read low",0.735
same,normalized growth,"S. cerevisiae deletion strains, locus YOR231W, strain MKK1, active compounds read low",0.722
same,normalized growth,"S. cerevisiae deletion strains, locus YOR329C, strain SCD5, active compounds read low",0.908
same,normalized growth,"S. cerevisiae deletion strains, locus YPL031C, strain PHO85, active compounds read low",0.674
same,normalized growth,"S. cerevisiae deletion strains, locus YPL153C, strain RAD53, active compounds read low",0.657 (active)
same,normalized growth,"S. cerevisiae deletion strains, locus YPL204W, strain HRR25, active compounds read low",0.683
same,normalized growth,"S. cerevisiae deletion strains, locus YPL209C, strain IPL1, active compounds read low",0.891 (active)
same,normalized growth,"S. cerevisiae deletion strains, locus YPL256C, strain CLN2, active compounds read low",0.695 (active)
same,normalized growth,"S. cerevisiae deletion strains, locus YPR025C, strain CCL1, active compounds read low",0.888 (active)
same,normalized growth,"S. cerevisiae deletion strains, locus YPR106W, strain ISR1, active compounds read low",0.943
same,normalized growth,"S. cerevisiae deletion strains, locus YPR111W, strain DBF20, active compounds read low",0.938
same,normalized growth,"S. cerevisiae deletion strains, strain NNK1, active compounds read low",0.932
same,normalized growth,"S. cerevisiae deletion strains, strain TSCII, active compounds read low",0.85 (active)
CCCCCn1c(Sc2ncc([N+](=O)[O-])s2)n[nH]c1=O,normalized growth,[3],0.592 (active)
same,normalized growth,[4],0.463 (active)
same,normalized growth,"S. cerevisiae deletion strains, locus YCL061C, strain MRC1, active compounds read low",0.67 (active)
same,normalized growth,[1],0.559 (active)
same,normalized growth,[5],0.099 (active)
same,normalized growth,[6],0.615 (active)
same,normalized growth,[7],0.0768 (active)
same,normalized growth,[8],0.499 (active)
same,normalized growth,[2],0.0794 (active)
same,normalized growth,[9],0.53 (active)
same,normalized growth,[10],0.493 (active)
same,normalized growth,[11],0.695 (active)
same,normalized growth,[12],0.471 (active)
same,normalized growth,[13],0.0782 (active)
same,normalized growth,[14],0.134 (active)
same,normalized growth,[15],0.675 (active)
same,normalized growth,[16],0.0989 (active)
same,normalized growth,[17],0.123 (active)
same,normalized growth,[18],0.22 (active)
same,normalized growth,[19],0.624 (active)
same,normalized growth,[20],0.669 (active)
same,normalized growth,[21],0.0882 (active)
same,normalized growth,[22],0.0804 (active)
same,normalized growth,[23],0.917 (active)
same,normalized growth,[24],0.0933 (active)
same,normalized growth,[25],0.292 (active)
same,normalized growth,[26],0.1 (active)
same,normalized growth,[27],0.186 (active)
same,normalized growth,"S. cerevisiae strains, strain wild type, active compounds read low",0.0897 (active)
N#CC(C#N)=Cc1ccc([N+](=O)[O-])c(O)c1,normalized growth,"S. cerevisiae deletion strains, locus YAL040C, strain CLN3, active compounds read low",1.04
same,normalized growth,"S. cerevisiae deletion strains, locus YCL061C, strain MRC1 (second series), active compounds read low",0.991
same,normalized growth,"S. cerevisiae deletion strains, locus YDR363W, strain ESC2, active compounds read low",0.968
same,normalized growth,"S. cerevisiae deletion strains, locus YER002W, strain NOP16, active compounds read low",0.956
same,normalized growth,"S. cerevisiae deletion strains, locus YMR307W, strain GAS1, active compounds read low",1.01
same,normalized growth,"S. cerevisiae deletion strains, locus YNL128W, strain TEP1, active compounds read low",0.966
same,normalized growth,"S. cerevisiae deletion strains, locus YNL175C, strain NOP13, active compounds read low",0.953
same,normalized growth,"S. cerevisiae deletion strains, locus YNL197C, strain WHI3, active compounds read low",0.955
same,normalized growth,"S. cerevisiae deletion strains, locus YNL224C, strain SQS1, active compounds read low",0.988
same,normalized growth,"S. cerevisiae deletion strains, locus YOR083W, strain WHI5 (second series), active compounds read low",0.992
same,normalized growth,[26],0.988
N#Cc1ccc([N+](=O)[O-])s1,normalized growth,[3],0.726 (active)
same,normalized growth,[4],0.446 (active)
same,normalized growth,[1],0.201 (active)
same,normalized growth,[5],0.0493 (active)
same,normalized growth,[6],0.681 (active)
same,normalized growth,[7],0.194 (active)
same,normalized growth,[8],0.385 (active)
same,normalized growth,"S. cerevisiae deletion strains, locus YGR229C, strain SMI1, active compounds read low",0.992
same,normalized growth,[2],0.0826 (active)
same,normalized growth,[9],0.379 (active)
same,normalized growth,[10],0.261 (active)
same,normalized growth,[11],0.564 (active)
same,normalized growth,[12],0.198 (active)
same,normalized growth,[13],0.0802 (active)
same,normalized growth,[14],0.346 (active)
same,normalized growth,[15],0.461 (active)
same,normalized growth,[16],0.121 (active)
same,normalized growth,[17],0.588 (active)
same,normalized growth,[18],0.271 (active)
same,normalized growth,[19],0.7 (active)
same,normalized growth,[20],0.46 (active)
same,normalized growth,[21],0.382 (active)
same,normalized growth,[22],0.105 (active)
same,normalized growth,[23],1.01
same,normalized growth,[24],0.096 (active)
same,normalized growth,"S. cerevisiae deletion strains, locus YOL006C, strain TOP1, active compounds read low",0.115 (active)
same,normalized growth,[25],0.547 (active)
same,normalized growth,[26],0.0815 (active)
same,normalized growth,[27],0.186 (active)
